The results in this text go back to article PMC11006913.

Targets include PITX2 (Homo sapiens, UniProt Q99697 72-157); HOXC9 (Homo sapiens, UniProt P31274 178-260, R222W); HOXA4 (Homo sapiens, UniProt Q00056 201-287, W262F).
Common to all, as to assay: PBM; 200 nM protein, PBS
Holding throughout (settings): dsDNA, one strand shown

The target of experiment [1] is HOXC10 (Homo sapiens, UniProt Q9NYD6 254-340).
Experiment [2] deals with HOXC10 (Homo sapiens, UniProt Q9NYD6 254-340, K271E).
The target in experiment [3] is HOXD13 (Homo sapiens, UniProt P35453 263-343, T313R).
Sequence of HOXD13 (Homo sapiens, UniProt P35453 263-343, T313R) (P35453 263-343 T313R): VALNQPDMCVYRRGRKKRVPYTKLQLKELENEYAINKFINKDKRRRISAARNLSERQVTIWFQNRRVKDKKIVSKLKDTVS
Experiment [4] has as its target HOXD13 (Homo sapiens, UniProt P35453 263-343).
Experiment [5] addresses HOXD13 (Homo sapiens, UniProt P35453 263-343, T313A).
The target in experiment [6] is ALX4 (Homo sapiens, UniProt Q9H161 200-286).
Sequence of ALX4 (Homo sapiens, UniProt Q9H161 200-286) (Q9H161 200-286): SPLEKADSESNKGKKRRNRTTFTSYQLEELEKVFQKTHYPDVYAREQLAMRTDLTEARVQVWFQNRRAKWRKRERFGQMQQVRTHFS
The target in experiment [7] is PRRX1 (Homo sapiens, UniProt P54821 80-166, F113S).
Sequence of PRRX1 (Homo sapiens, UniProt P54821 80-166, F113S) (P54821 80-166 F113S): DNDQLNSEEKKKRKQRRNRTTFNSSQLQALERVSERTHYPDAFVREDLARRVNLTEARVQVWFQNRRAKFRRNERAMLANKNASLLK
The target of experiment [8] is ALX4 (Homo sapiens, UniProt Q9H161 200-286, Q225E).
Sequence of ALX4 (Homo sapiens, UniProt Q9H161 200-286, Q225E) (Q9H161 200-286 Q225E): as the sequence (Q9H161 200-286) above, with Q26E counted along it
For experiment [9], the target named is PRRX1 (Homo sapiens, UniProt P54821 80-166).
Sequence of PRRX1 (Homo sapiens, UniProt P54821 80-166) (P54821 80-166): as the sequence (P54821 80-166 F113S) above, with S34F counted along it
Experiment [10] deals with VAX1 (Homo sapiens, UniProt Q5SQQ9 86-172).
Sequence of VAX1 (Homo sapiens, UniProt Q5SQQ9 86-172) (Q5SQQ9 86-172): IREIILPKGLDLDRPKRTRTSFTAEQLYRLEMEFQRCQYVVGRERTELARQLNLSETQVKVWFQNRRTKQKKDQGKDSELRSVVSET
In experiment [11] the target is VAX1 (Homo sapiens, UniProt Q5SQQ9 86-172, T142I).
Sequence of VAX1 (Homo sapiens, UniProt Q5SQQ9 86-172, T142I) (Q5SQQ9 86-172 T142I): as the sequence (Q5SQQ9 86-172) above, with T57I counted along it
Experiment [12] has as its target VAX1 (Homo sapiens, UniProt Q5SQQ9 86-172, K157R).

Sequence of HOXC10 (Homo sapiens, UniProt Q9NYD6 254-340, K271E) (Q9NYD6 254-340 K271E): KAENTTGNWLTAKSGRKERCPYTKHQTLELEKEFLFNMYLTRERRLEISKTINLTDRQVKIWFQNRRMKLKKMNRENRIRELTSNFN
Sequence of HOXC10 (Homo sapiens, UniProt Q9NYD6 254-340) (Q9NYD6 254-340): as the sequence (Q9NYD6 254-340 K271E) above, with E18K counted along it
Sequence of HOXD13 (Homo sapiens, UniProt P35453 263-343, T313A) (P35453 263-343 T313A): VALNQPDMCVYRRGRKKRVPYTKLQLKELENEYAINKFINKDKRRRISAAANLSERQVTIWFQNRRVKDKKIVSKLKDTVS
Sequence of HOXD13 (Homo sapiens, UniProt P35453 263-343) (P35453 263-343): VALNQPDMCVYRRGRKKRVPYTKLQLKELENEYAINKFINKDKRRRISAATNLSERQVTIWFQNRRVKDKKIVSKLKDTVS
Sequence of VAX1 (Homo sapiens, UniProt Q5SQQ9 86-172, K157R) (Q5SQQ9 86-172 K157R): as the sequence (Q5SQQ9 86-172) above, with K72R counted along it
Sequence of HOXA4 (Q00056 201-287 W262F): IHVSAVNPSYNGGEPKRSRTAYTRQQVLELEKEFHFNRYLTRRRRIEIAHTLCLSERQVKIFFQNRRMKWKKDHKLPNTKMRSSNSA
Sequence of HOXC9 (P31274 178-260 R222W): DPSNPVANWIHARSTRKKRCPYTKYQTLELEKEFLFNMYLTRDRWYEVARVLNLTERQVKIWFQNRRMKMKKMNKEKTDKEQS

On to CATAAATA, for which the binding signal is 12.1 upbm affinity estimate (log intensity, higher = more binding, comparable within an allelic series) in the experiment with HOXC10 [1] and 11.5 upbm affinity estimate (log intensity, higher = more binding, comparable within an allelic series) in the experiment with HOXC10 [2].

Turning to ATCATACA, the binding signal in the experiment with HOXC10 [1] was 10.9 upbm affinity estimate (log intensity, higher = more binding, comparable within an allelic series); with HOXC10 [2], 10.8 upbm affinity estimate (log intensity, higher = more binding, comparable within an allelic series).

On to GGGGCTAC, for which the binding signal is 10.1 upbm affinity estimate (log intensity, higher = more binding, comparable within an allelic series) with HOXC10 [1] and 10.1 upbm affinity estimate (log intensity, higher = more binding, comparable within an allelic series) with HOXC10 [2].

Take AAATAAAA: the binding signal was 11.9 upbm affinity estimate (log intensity, higher = more binding, comparable within an allelic series) with HOXC10 [1] and 11.1 upbm affinity estimate (log intensity, higher = more binding, comparable within an allelic series) with HOXC10 [2].

Consider CTTCGACC, for which the binding signal was 9.95 upbm affinity estimate (log intensity, higher = more binding, comparable within an allelic series) with HOXC10 [1] and 10 upbm affinity estimate (log intensity, higher = more binding, comparable within an allelic series) with HOXC10 [2].

For AGAAAAAG, the binding signal was 10 upbm affinity estimate (log intensity, higher = more binding, comparable within an allelic series) with HOXC10 [1] and 10.1 upbm affinity estimate (log intensity, higher = more binding, comparable within an allelic series) with HOXC10 [2].

As to GCCTAATA, the binding signal with HOXC10 [1] is 11 upbm affinity estimate (log intensity, higher = more binding, comparable within an allelic series); with HOXC10 [2] it was 10.9 upbm affinity estimate (log intensity, higher = more binding, comparable within an allelic series).

Regarding AAGCCTGG, the binding signal with HOXC10 [1] is 10.1 upbm affinity estimate (log intensity, higher = more binding, comparable within an allelic series); with HOXC10 [2] it was 10 upbm affinity estimate (log intensity, higher = more binding, comparable within an allelic series).

For ACATAAGT, the binding signal is 10.9 upbm affinity estimate (log intensity, higher = more binding, comparable within an allelic series) with HOXC10 [1]; 9.71 upbm affinity estimate (log intensity, higher = more binding, comparable within an allelic series) in the experiment with PITX2; 10.8 upbm affinity estimate (log intensity, higher = more binding, comparable within an allelic series) with HOXC10 [2].

On to CGCCCCGA, for which the binding signal is 10.1 upbm affinity estimate (log intensity, higher = more binding, comparable within an allelic series) with HOXC10 [1] and 9.97 upbm affinity estimate (log intensity, higher = more binding, comparable within an allelic series) with HOXC10 [2].

GAAGCTCC: the binding signal was 10.1 upbm affinity estimate (log intensity, higher = more binding, comparable within an allelic series) with HOXC10 [1] and 10.1 upbm affinity estimate (log intensity, higher = more binding, comparable within an allelic series) in the experiment with HOXC10 [2].

As for AGGGCCAG, the binding signal in the experiment with HOXC10 [1] was 9.98 upbm affinity estimate (log intensity, higher = more binding, comparable within an allelic series); in the experiment with HOXC10 [2], 10 upbm affinity estimate (log intensity, higher = more binding, comparable within an allelic series).

On to AACCTGCC, for which the binding signal in the experiment with HOXC10 [1] was 10.1 upbm affinity estimate (log intensity, higher = more binding, comparable within an allelic series); with PITX2, 7.89 upbm affinity estimate (log intensity, higher = more binding, comparable within an allelic series); with HOXC10 [2] it was 10.1 upbm affinity estimate (log intensity, higher = more binding, comparable within an allelic series).

Turning to ACGCGAGC, the binding signal with HOXC10 [1] is 10.1 upbm affinity estimate (log intensity, higher = more binding, comparable within an allelic series); with HOXC10 [2] it was 10.1 upbm affinity estimate (log intensity, higher = more binding, comparable within an allelic series).

Regarding ATAGATGA, the binding signal was 10.8 upbm affinity estimate (log intensity, higher = more binding, comparable within an allelic series) in the experiment with HOXC10 [1] and 10.8 upbm affinity estimate (log intensity, higher = more binding, comparable within an allelic series) with HOXC10 [2].

Consider GCGAGTCC, for which the binding signal was 10.1 upbm affinity estimate (log intensity, higher = more binding, comparable within an allelic series) with HOXC10 [1] and 10.1 upbm affinity estimate (log intensity, higher = more binding, comparable within an allelic series) in the experiment with HOXC10 [2].

CGCCGGCC: the binding signal with HOXC10 [1] is 9.95 upbm affinity estimate (log intensity, higher = more binding, comparable within an allelic series); with HOXC10 [2], 9.99 upbm affinity estimate (log intensity, higher = more binding, comparable within an allelic series).

As for CCCGGGCG, the binding signal with HOXC10 [1] was 10.1 upbm affinity estimate (log intensity, higher = more binding, comparable within an allelic series); with HOXC10 [2] it was 10.1 upbm affinity estimate (log intensity, higher = more binding, comparable within an allelic series).

Turning to GAGCTGCC, the binding signal with HOXC10 [1] was 9.9 upbm affinity estimate (log intensity, higher = more binding, comparable within an allelic series); with HOXC10 [2], 9.88 upbm affinity estimate (log intensity, higher = more binding, comparable within an allelic series).

Regarding ATAAAAAT, the binding signal is 12.2 upbm affinity estimate (log intensity, higher = more binding, comparable within an allelic series) in the experiment with HOXC10 [1]; 10.7 upbm affinity estimate (log intensity, higher = more binding, comparable within an allelic series) in the experiment with HOXD13 [3]; 11.7 upbm affinity estimate (log intensity, higher = more binding, comparable within an allelic series) in the experiment with HOXC10 [2]; 11.2 upbm affinity estimate (log intensity, higher = more binding, comparable within an allelic series) in the experiment with HOXC9.

For CCCGTAAA, the binding signal was 11.3 upbm affinity estimate (log intensity, higher = more binding, comparable within an allelic series) in the experiment with HOXC10 [1]; 10.6 upbm affinity estimate (log intensity, higher = more binding, comparable within an allelic series) in the experiment with HOXD13 [3]; 11.9 upbm affinity estimate (log intensity, higher = more binding, comparable within an allelic series) in the experiment with HOXD13 [4]; 11.6 upbm affinity estimate (log intensity, higher = more binding, comparable within an allelic series) in the experiment with HOXD13 [5].

Take GGGCTACC: the binding signal with HOXC10 [1] was 10 upbm affinity estimate (log intensity, higher = more binding, comparable within an allelic series); with HOXC10 [2] it was 10.1 upbm affinity estimate (log intensity, higher = more binding, comparable within an allelic series).

Turning to ACGCTGGA, the binding signal in the experiment with HOXC10 [1] is 9.94 upbm affinity estimate (log intensity, higher = more binding, comparable within an allelic series); with HOXC10 [2], 10.1 upbm affinity estimate (log intensity, higher = more binding, comparable within an allelic series).

Take CTTAAATA: the binding signal with HOXC10 [1] was 10.9 upbm affinity estimate (log intensity, higher = more binding, comparable within an allelic series); with HOXC10 [2] it was 10.7 upbm affinity estimate (log intensity, higher = more binding, comparable within an allelic series).

On to GGTCCGCA, for which the binding signal is 10 upbm affinity estimate (log intensity, higher = more binding, comparable within an allelic series) in the experiment with HOXC10 [1] and 10 upbm affinity estimate (log intensity, higher = more binding, comparable within an allelic series) in the experiment with HOXC10 [2].

For the sequence AAAGATAT, the binding signal with HOXC10 [1] is 10.9 upbm affinity estimate (log intensity, higher = more binding, comparable within an allelic series); with HOXD13 [4], 10.8 upbm affinity estimate (log intensity, higher = more binding, comparable within an allelic series); with HOXD13 [5], 10.9 upbm affinity estimate (log intensity, higher = more binding, comparable within an allelic series).

Regarding AATGGTCC, the binding signal with HOXC10 [1] was 11 upbm affinity estimate (log intensity, higher = more binding, comparable within an allelic series); with HOXC10 [2], 10.9 upbm affinity estimate (log intensity, higher = more binding, comparable within an allelic series).

For CAGCGCCC, the binding signal with HOXC10 [1] was 9.88 upbm affinity estimate (log intensity, higher = more binding, comparable within an allelic series); with HOXC10 [2], 9.95 upbm affinity estimate (log intensity, higher = more binding, comparable within an allelic series).

Turning to ATATTTAG, the binding signal with ALX4 [6] is 10.9 upbm affinity estimate (log intensity, higher = more binding, comparable within an allelic series).

Consider CCTCGAAC, for which the binding signal is 8.02 upbm affinity estimate (log intensity, higher = more binding, comparable within an allelic series) in the experiment with ALX4 [6]; 9.46 upbm affinity estimate (log intensity, higher = more binding, comparable within an allelic series) in the experiment with PRRX1 [7]; 8.29 upbm affinity estimate (log intensity, higher = more binding, comparable within an allelic series) with ALX4 [8]; 9.07 upbm affinity estimate (log intensity, higher = more binding, comparable within an allelic series) with PRRX1 [9].

Take ATAACAAG: the binding signal with ALX4 [6] is 10.9 upbm affinity estimate (log intensity, higher = more binding, comparable within an allelic series).

As for AATCTCCA, the binding signal in the experiment with ALX4 [6] is 9.73 upbm affinity estimate (log intensity, higher = more binding, comparable within an allelic series).

Turning to CTACTTAC, in the experiment with ALX4 [6], the binding signal was 9.76 upbm affinity estimate (log intensity, higher = more binding, comparable within an allelic series).

Consider AGTTAGTG, for which the binding signal in the experiment with ALX4 [6] is 10.4 upbm affinity estimate (log intensity, higher = more binding, comparable within an allelic series).

In the case of CATTACCG, the binding signal in the experiment with ALX4 [6] is 11.2 upbm affinity estimate (log intensity, higher = more binding, comparable within an allelic series).

As for CATTAACA, the binding signal in the experiment with HOXC10 [1] was 11.8 upbm affinity estimate (log intensity, higher = more binding, comparable within an allelic series); with HOXC10 [2], 11.6 upbm affinity estimate (log intensity, higher = more binding, comparable within an allelic series); with HOXA4, 11.5 upbm affinity estimate (log intensity, higher = more binding, comparable within an allelic series).

As for ATGAATTG, the binding signal in the experiment with ALX4 [6] was 11 upbm affinity estimate (log intensity, higher = more binding, comparable within an allelic series).

Turning to ATATAGTC, the binding signal in the experiment with ALX4 [6] is 8.99 upbm affinity estimate (log intensity, higher = more binding, comparable within an allelic series).

As to CCGGGGAA, the binding signal with HOXC10 [1] is 9.93 upbm affinity estimate (log intensity, higher = more binding, comparable within an allelic series); in the experiment with HOXC10 [2], 9.99 upbm affinity estimate (log intensity, higher = more binding, comparable within an allelic series); with VAX1 [10], 7.17 upbm affinity estimate (log intensity, higher = more binding, comparable within an allelic series); with VAX1 [11], 7.19 upbm affinity estimate (log intensity, higher = more binding, comparable within an allelic series); with VAX1 [12], 7.27 upbm affinity estimate (log intensity, higher = more binding, comparable within an allelic series).
